This is an account of results in PubChem BioAssay (Tox21).

Inconclusive results are not listed. Unmarked numbers belong to inactive results. Active and inactive are the calls of the source. The call rests on the fitted dose curve; in most records, active means well fitted inhibition curve with a large enough effect in the repeat runs; inconclusive means weak or mixed curves; inactive means flat fitted curve, though single readings scatter.
On the % scale 0 is the no-effect control and ±100 the full control effect.

Chain of Luciferin 4-monooxygenase (Photinus pyralis) (P08659 whole entry, looked up): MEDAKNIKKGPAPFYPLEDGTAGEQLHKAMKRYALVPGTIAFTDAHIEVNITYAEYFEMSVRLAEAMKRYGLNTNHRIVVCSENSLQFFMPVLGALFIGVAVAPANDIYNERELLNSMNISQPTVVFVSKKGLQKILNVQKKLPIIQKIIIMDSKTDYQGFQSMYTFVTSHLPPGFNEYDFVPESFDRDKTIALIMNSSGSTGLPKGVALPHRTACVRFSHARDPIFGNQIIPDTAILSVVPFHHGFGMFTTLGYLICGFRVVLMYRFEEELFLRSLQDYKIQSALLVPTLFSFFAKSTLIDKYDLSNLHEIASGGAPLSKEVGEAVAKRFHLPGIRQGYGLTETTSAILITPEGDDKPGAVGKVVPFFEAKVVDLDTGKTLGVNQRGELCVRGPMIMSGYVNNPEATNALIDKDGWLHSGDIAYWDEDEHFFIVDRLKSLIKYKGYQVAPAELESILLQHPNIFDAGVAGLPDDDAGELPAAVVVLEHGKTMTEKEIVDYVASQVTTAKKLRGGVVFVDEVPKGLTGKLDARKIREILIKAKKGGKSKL

In this assay the target is Luciferin 4-monooxygenase (Photinus pyralis) (UniProt P08659). Briefly: qHTS assay to identify small molecule inhibitors of firefly luciferase (AID 1224835). Further: nearly all actives have a fitted effect of over 25% in size. The following applies: purified P. pyralis luciferase, luminescence inhibition; series mostly up to 115 µM; activity change, negative = inhibition: at the top concentration. The source says:
U.S. Tox21 Program National Center for Advancing Translational Sciences [NCATS] NIH Chemical Genomics Center [NCGC] U.S. Environmental Protection Agency [EPA] National Institutes of Environmental Health Sciences [NIEHS] National Toxicology Program [NTP] U.S. Food and Drug Administration [FDA] Tox21 Assay Overview: Firefly (Photinus pyralis) luciferase is one of the most commonly used transcriptional reporters. Firefly luciferase reporter-gene assays are generally considered one of the most sensitive assay types (Wood, 1995; Wood, 1998). However, it was initially observed, in 1991, by Thompson et al., that compounds that resemble the substrates of firefly luciferase (FLuc) can act as competitive inhibitors of the enzyme, and that these compounds, upon interaction with luciferase in the cell, can actually stabilize the protein and increase its half-life. Previous profiling work by other groups to determine the prevalence of compounds that affect FLuc enzymatic activity (PubChem AID 411) identified that ~3% of the MLSMR library (then at ~72K) inhibited FLuc. […] Thus the Tox21 10K library is profiled for activity against FLuc using a biochemical assay of purified FLuc and KM concentrations of FLuc substrates (D-luciferin and ATP).
These assay plates were then treated with 23nL of compound or DMSO using a Kalypsys pin tool, which allows for delivery of a 6-point interplate titration of each compound to the assay plate (quantitative HTS.) 1 uL of firefly luciferase mix (containing 50 mM Tris acetate, pH 7.6, 0.04 uM P. pyralis luciferase, 0.01% Tween, 0.05% BSA and dH2O) was then delivered by FRD to each well. Luciferase activity was then measured using a ViewLux CCD imager.
Background: In qHTS, concentration-response curves come from the screen itself.
For the compound `CCOc1ccc(NC(=O)CC(C)=O)cc1`, the “activity change, negative = inhibition” value was -0.956%.

As to `COCCOCCOCCOCCOC`, the “activity change, negative = inhibition” value was 0.07%. For the compound `O=C(CC(=O)c1ccccc1)c1ccccc1`, the Potency was 6.06 µM (active). On to `O=C1Nc2cc(Cl)ccc2Oc2ccccc21`, for which the “activity change, negative = inhibition” value was -1.06% [at 52.9 µM]. Regarding `Cc1cc(CC(=O)O)c(C)n1-c1ccc(Cl)cc1`, the “activity change, negative = inhibition” value is 1.49% [at 52.9 µM]. Same read-out and setting: next, `Cc1ncsc1CCO`: 0.949%.

As for `CC(=O)O[C@@H]1C(=O)O[C@@H]2[C@H]1OC(=O)[C@@H]2OC(C)=O`, the “activity change, negative = inhibition” value is -2.65% [at 52.9 µM]. As for `CC(=O)SCc1ccco1`, the “activity change, negative = inhibition” value was 0.729%. Regarding `Oc1ccc(Cc2ccccc2)cc1`, the Potency was 65.7 µM (active).

For `C=C(C)C(=O)OCCOc1ccccc1`, the Potency is 35.6 µM (active). As to `O=C(/C=C/c1ccc(O)c(O)c1)O[C@@H]1C[C@](O)(C(=O)O)C[C@@H](O)[C@H]1O`, the “activity change, negative = inhibition” value is 0.47%. The same measure, in the same setting: next, `CCOc1nc2cccc(C(=O)O)c2n1Cc1ccc(-c2ccccc2-c2nn[nH]n2)cc1`: -0.0035% [at 52.9 µM]; `CCCCC(CC)COCCCN` (stereo not given): 0.0302%; `Nc1nc(N)c(-c2ccccc2)s1`: -0.125% [at 52.9 µM].

Take `OC(CCN1CCCCC1)(c1ccccc1)C1CCCCC1` (stereo not given): the “activity change, negative = inhibition” value was 2.96% [at 52.9 µM]. On the same count and under the same terms, the result for `Cn1c(NCCN(CCO)CCCc2ccc([N+](=O)[O-])cc2)cc(=O)n(C)c1=O` reads -3.21% [at 52.9 µM]; that for `COc1ccccc1OC(=O)Oc1ccccc1OC`, -0.109% [at 52.9 µM]; that for `CC(CN)CCCN` (stereo not given), 3.03%. In the case of `CC(C)=CCCC(C)CC=O` (stereo not given), the “activity change, negative = inhibition” value is 1.33%. Regarding `COc1ccc([C@@H]2Sc3ccccc3N(CCN(C)C)C(=O)[C@@H]2OC(C)=O)cc1`, the “activity change, negative = inhibition” value is -0.819% [at 52.9 µM]. On the same count and under the same terms, next, `CC(=O)OC/C=C/c1ccccc1`: -2.07%; `C=CC(C)(CCC=C(C)C)OC(=O)c1ccccc1` (stereo not given): 3.23%. For `CC(C)(C)c1cc(CO)cc(C(C)(C)C)c1O`, the “activity change, negative = inhibition” value was -0.274%.

Consider `O=C(Nc1ccccc1)OCC(CN1CCCCC1)OC(=O)Nc1ccccc1` (stereo not given), for which the “activity change, negative = inhibition” value is -5.02% [at 52.9 µM]. With `CC(=O)c1c(C)c([N+](=O)[O-])c(C(C)(C)C)c([N+](=O)[O-])c1C`, the “activity change, negative = inhibition” value was 0.712%. On the same count and under the same terms, next, `CCCCCCCCCO`: -5.13%; `O=C(O)c1cccc(N(Cc2cccnc2)c2ccc(OC(F)F)c(OC(F)F)c2)c1`: -0.36%. Turning to `CC(C)(C)c1ccc(S)cc1`, the “activity change, negative = inhibition” value is -4.67%.

On to `C1CCC2OC2C1` (stereo not given), for which the “activity change, negative = inhibition” value is 0.498%. Same read-out and setting: next, `O=C(O)c1cn(C2CC2)c2cc(Cl)c(F)cc2c1=O`: 1.51% [at 52.9 µM]; `Cc1ccc(O)c([C@H](CCN(C(C)C)C(C)C)c2ccccc2)c1`: 6.53% [at 52.9 µM]. Same read-out and setting: next, `CCCCCCCCCC=O`: -4.76%. On the same count and under the same terms, next, `CC(=O)N(CC(=O)N(C)C)c1ccccc1`: -13.7% [at 52.9 µM].

In the case of `CN1CCC(=C2c3ccccc3C=Cc3ccccc32)CC1`, the “activity change, negative = inhibition” value is -0.896% [at 52.9 µM].

Take `O=C(O)Cc1sc(-c2ccccc2)nc1-c1ccc(Cl)cc1`: the “activity change, negative = inhibition” value is -2.56% [at 52.9 µM]. On the same count and under the same terms, next, `O=S1(=O)c2cccc3cccc(c23)N1CCCN1CCN(c2ccc(F)cc2)CC1`: -2.35% [at 52.9 µM]. Same read-out and setting: next, `CCOc1ccc2[nH]cc(C(=O)NCc3ccccc3)c(=O)c2n1`: 0.667%; `COc1cc(C(C)(C)C)c(O)c(C(C)(C)C)c1`: 2.38%; `Cl/C(=C\n1cncn1)c1ccc(Cl)cc1Cl`: -6.37% [at 52.9 µM]. Still for that read-out and setting: next, `Cc1cccc(Oc2ccccc2)c1`: -5.66%.
